Laboratory results as given in the supplement of paper PMC9950053.
Counter-ions that a name gives are not always drawn.

tested on: Danio rerio larvae (5 dpf); assay: combined upward orientation toward moving lines (periods 7-14) minus DMSO control (percentage points); higher = more orientation with moving lines than DMSO larvae; details: 10 µM; exposure time: 3 h pre-incubation + 3 h imaging
Procedure: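 Wild-type 5 dpf zebrafish larvae (n=48 per drug, 96-well plates, 28.5 °C) were exposed to Tocris FDA-approved library compounds at 10 µM (0.1% DMSO) for 3 h before and 3 h during imaging. Images were taken every 6 s during visual (moving coloured lines) and acoustic stimuli, and larvae were tracked with the DeepLabCut-based Z-LaP Tracker. Each behavioural measure is the treated-group mean minus the DMSO vehicle control mean (n=844), in percentage points. This mapping covers compounds with 4-character plate codes.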

Cn1cnc([N+](=O)[O-])c1Sc1ncnc2[nH]cnc12 [Azathioprine] was tested. Which “combined upward orientation toward moving lines” value did it give?
The value was 0.321.

Which “combined upward orientation toward moving lines” value does the source give for CN1CC[C@@H](NC(=O)Nc2ccc(C#N)cc2)C[C@@H]1c1nc2ccccc2[nH]1 here?
Its value is 4.61.

How did the “combined upward orientation toward moving lines” value turn out when C=C1[C@H](CO)[C@@H](O)C[C@@H]1n1cnc2c(=O)[nH]c(N)nc21 [Entecavir] was run?
The value was -3.62.

How did the “combined upward orientation toward moving lines” value turn out when Cc1ccsc1C(=CCCN1CCC[C@@H](C(=O)O)C1)c1sccc1C [Tiagabine hydrochloride] was run?
The value was 13.4.

Which “combined upward orientation toward moving lines” value does the source give for Clc1ccc(COC(Cn2ccnc2)c2ccc(Cl)cc2Cl)c(Cl)c1 (stereo not given) [Miconazole nitrate] here?
Its value is -3.31.

How did the “combined upward orientation toward moving lines” value turn out when Nc1nc(F)nc2c1ncn2[C@@H]1O[C@H](CO)[C@@H](O)[C@@H]1O [Fludarabine] was run?
The value was -6.81.

For CCOC(=O)C1=C(C)NC(C)=C(C(=O)OC)C1c1cccc(Cl)c1Cl (stereo not given) [Felodipine], which “combined upward orientation toward moving lines” value is on record?
The value was -3.05.

Which “combined upward orientation toward moving lines” value does the source give for O=C(O)CCCc1ccccc1 [Sodium 4-Phenylbutyrate] here?
The value was -3.45.

CNC(=O)c1ccccc1Sc1ccc2c(/C=C/c3ccccn3)n[nH]c2c1 [Axitinib] was tested. Which “combined upward orientation toward moving lines” value did it give?
Its value is 4.21.

For CCOc1cc(CC(=O)N[C@@H](CC(C)C)c2ccccc2N2CCCCC2)ccc1C(=O)O [Repaglinide], which “combined upward orientation toward moving lines” value is on record?
The value was -4.89.

How did the “combined upward orientation toward moving lines” value turn out when COc1cccc2c1C(=O)c1c(O)c3c(c(O)c1C2=O)C[C@@](O)(C(=O)CO)C[C@@H]3O[C@H]1C[C@H](N)[C@H](O)[C@H](C)O1 [Doxorubicin hydrochloride] was run?
Its value is -1.38.

How did the “combined upward orientation toward moving lines” value turn out when C[C@@H](O[C@H]1OCCN(Cc2n[nH]c(=O)[nH]2)[C@H]1c1ccc(F)cc1)c1cc(C(F)(F)F)cc(C(F)(F)F)c1 [Aprepitant] was run?
Its value is 4.05.

For Cc1ccc(-c2cc(C(F)(F)F)nn2-c2ccc(S(N)(=O)=O)cc2)cc1 [Celecoxib], which “combined upward orientation toward moving lines” value is on record?
The value was -15.8.

CCC(C)(C)C(=O)O[C@H]1C[C@@H](C)C=C2C=C[C@H](C)[C@H](CC[C@@H]3C[C@@H](O)CC(=O)O3)[C@H]21 [Simvastatin] was tested. Which “combined upward orientation toward moving lines” value did it give?
Its value is -3.05.

CC(C)(C)NC(=O)[C@@H]1C[C@@H]2CCCC[C@@H]2CN1C[C@@H](O)[C@H](Cc1ccccc1)NC(=O)[C@H](CC(N)=O)NC(=O)c1ccc2ccccc2n1 [Saquinavir mesylate] was tested. Which “combined upward orientation toward moving lines” value did it give?
Its value is -6.24.

How did the “combined upward orientation toward moving lines” value turn out when Brc1c(NC2=NCCN2)ccc2nccnc12 was run?
Its value is -1.14.

How did the “combined upward orientation toward moving lines” value turn out when CN(C)CC/C=C1/c2ccccc2COc2ccc(CC(=O)O)cc21 [Olopatadine hydrochloride] was run?
Its value is -3.54.

For CC#C[C@]1(O)CC[C@H]2[C@@H]3CCC4=CC(=O)CCC4=C3[C@@H](c3ccc(N(C)C)cc3)C[C@@]21C [Mifepristone], which “combined upward orientation toward moving lines” value is on record?
Its value is 2.94.

With O=c1[nH]c(=O)n([C@H]2C[C@H](O)[C@@H](CO)O2)cc1C(F)(F)F [Trifluorothymidine] as the compound, how does the “combined upward orientation toward moving lines” value read?
Its value is -3.41.

CC(C)[C@H]1CC[C@H](C(=O)N[C@H](Cc2ccccc2)C(=O)O)CC1 [Nateglinide] was tested. Which “combined upward orientation toward moving lines” value did it give?
Its value is -0.86.

CC(C)CN(C[C@@H](O)[C@H](Cc1ccccc1)NC(=O)O[C@H]1CO[C@H]2OCC[C@H]21)S(=O)(=O)c1ccc(N)cc1 [Darunavir] was tested. Which “combined upward orientation toward moving lines” value did it give?
The value was 0.247.

COCCCOc1cc(C[C@@H](C[C@H](N)[C@@H](O)C[C@H](C(=O)NCC(C)(C)C(N)=O)C(C)C)C(C)C)ccc1OC [Aliskiren hemifumarate] was tested. Which “combined upward orientation toward moving lines” value did it give?
The value was -2.45.

Which “combined upward orientation toward moving lines” value does the source give for C=CC(=O)N1CCC[C@@H](n2nc(-c3ccc(Oc4ccccc4)cc3)c3c(N)ncnc32)C1 [Ibrutinib] here?
Its value is -3.41.

CCCc1nc2c(C)cc(-c3nc4ccccc4n3C)cc2n1Cc1ccc(-c2ccccc2C(=O)O)cc1 [Telmisartan] was tested. Which “combined upward orientation toward moving lines” value did it give?
Its value is -1.92.

How did the “combined upward orientation toward moving lines” value turn out when CC(C)c1ccc2oc3nc(N)c(C(=O)O)cc3c(=O)c2c1 [Amlexanox] was run?
Its value is -5.36.

For CCCc1nc(C(C)(C)O)c(C(=O)O)n1Cc1ccc(-c2ccccc2-c2nnn[nH]2)cc1 [Olmesartan], which “combined upward orientation toward moving lines” value is on record?
Its value is -6.03.

How did the “combined upward orientation toward moving lines” value turn out when CN1CCC[C@@H]1Cc1c[nH]c2ccc(CCS(=O)(=O)c3ccccc3)cc12 [Eletriptan hydrobromide] was run?
Its value is -1.33.

How did the “combined upward orientation toward moving lines” value turn out when NC(=O)c1ncn([C@@H]2O[C@H](CO)[C@@H](O)[C@H]2O)n1 [Ribavirin] was run?
The value was -1.89.

With O=C(c1ccc(OCCN2CCCCC2)cc1)c1c(-c2ccc(O)cc2)sc2cc(O)ccc12 [Raloxifene hydrochloride] as the compound, how does the “combined upward orientation toward moving lines” value read?
The value was -2.81.

Which “combined upward orientation toward moving lines” value does the source give for Nc1cccc2c1CN(C1CCC(=O)NC1=O)C2=O (stereo not given) [Lenalidomide] here?
The value was 2.56.

For Nc1ccn([C@@H]2O[C@H](CO)[C@@H](O)C2(F)F)c(=O)n1 [Gemcitabine hydrochloride], which “combined upward orientation toward moving lines” value is on record?
Its value is 5.82.

CN1CC(=O)N2[C@H](c3ccc4c(c3)OCO4)c3[nH]c4ccccc4c3C[C@@H]2C1=O [Tadalafil] was tested. Which “combined upward orientation toward moving lines” value did it give?
The value was -7.35.

How did the “combined upward orientation toward moving lines” value turn out when COC(c1ccccc1)(c1ccccc1)[C@H](Oc1nc(C)cc(C)n1)C(=O)O [Ambrisentan] was run?
Its value is -0.152.

CN1CCC[C@@H]1CCO[C@](C)(c1ccccc1)c1ccc(Cl)cc1 [Clemastine fumarate] was tested. Which “combined upward orientation toward moving lines” value did it give?
The value was 4.64.

With CN(C)CCc1c[nH]c2ccc(Cn3cncn3)cc12 [Rizatriptan benzoate] as the compound, how does the “combined upward orientation toward moving lines” value read?
The value was -1.53.

CC(=O)O[C@H]1C(=O)[C@@]2(C)[C@H]([C@H](OC(=O)c3ccccc3)[C@]3(O)C[C@H](OC(=O)[C@H](O)[C@@H](NC(=O)c4ccccc4)c4ccccc4)C(C)=C1C3(C)C)[C@]1(OC(C)=O)CO[C@@H]1C[C@@H]2O [Taxol] was tested. Which “combined upward orientation toward moving lines” value did it give?
Its value is -6.91.

How did the “combined upward orientation toward moving lines” value turn out when CCOc1nc2cccc(C(=O)O)c2n1Cc1ccc(-c2ccccc2-c2noc(=O)[nH]2)cc1 [Azilsartan] was run?
Its value is 1.61.

How did the “combined upward orientation toward moving lines” value turn out when C/C(O)=C(\C#N)C(=O)Nc1ccc(C(F)(F)F)cc1 [Teriflunomide] was run?
The value was -3.07.

For Cc1ccc(NC(=O)c2ccc(CN3CCN(C)CC3)cc2)cc1Nc1nccc(-c2cccnc2)n1 [Imatinib mesylate], which “combined upward orientation toward moving lines” value is on record?
Its value is -1.28.

How did the “combined upward orientation toward moving lines” value turn out when Cc1cccc(CN2CCN(C(c3ccccc3)c3ccc(Cl)cc3)CC2)c1 (stereo not given) [Meclizine dihydrochloride] was run?
The value was -2.56.
